Inconclusive results are not listed. The source made the active and inactive calls. Calls come from the whole dose curve; as a rule, active = well fitted inhibition curve with a large enough effect; inconclusive = small, poorly fitted or top-dose-only effect, or effect the other way; inactive = flat fitted curve, though single readings scatter. Peptide text beside a SMILES is read from it.

ATP-dependent 6-phosphofructokinase (Trypanosoma brucei brucei), sequence (O15648 whole entry, looked up): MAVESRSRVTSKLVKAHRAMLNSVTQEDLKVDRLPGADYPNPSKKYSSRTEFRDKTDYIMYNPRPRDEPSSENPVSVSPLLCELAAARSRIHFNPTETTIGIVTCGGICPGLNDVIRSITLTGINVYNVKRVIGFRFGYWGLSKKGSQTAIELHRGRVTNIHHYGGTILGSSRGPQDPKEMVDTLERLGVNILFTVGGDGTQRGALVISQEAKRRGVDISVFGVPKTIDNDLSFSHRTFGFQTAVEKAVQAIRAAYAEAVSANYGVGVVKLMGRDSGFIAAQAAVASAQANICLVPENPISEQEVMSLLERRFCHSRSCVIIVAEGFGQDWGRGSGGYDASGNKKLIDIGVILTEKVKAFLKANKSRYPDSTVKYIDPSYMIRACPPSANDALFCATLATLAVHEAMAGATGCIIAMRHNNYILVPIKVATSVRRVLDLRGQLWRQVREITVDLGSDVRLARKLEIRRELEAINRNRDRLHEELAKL

The test has as its target ATP-dependent 6-phosphofructokinase (Trypanosoma brucei brucei) (UniProt O15648). As to the kind of experiment: qHTS Assay to Find Inhibitors of T. brucei phosphofructokinase: hit validation (AID 492961).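 Note: luminescence reports ADP formed as PFK phosphorylates fructose-6-phosphate with ATP.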 The note with it: T. brucei PFK, ADP-Glo luminescence; series mostly up to 51.4 µM. From the text:
NIH Molecular Libraries Probe Production Network [MLPCN] NIH Chemical Genomics Center [NCGC] Grant: 1 R03 MH092153-01 PI Name: Malcolm Walkinshaw, University of Edinburgh NCGC Assay Overview: Various species of the protozoan family Trypanosomatidae are responsible for a range of serious human diseases in tropical and subtropical areas of the world. […] Many of the disorders caused by trypanosomatids are fatal if left untreated, but most currently used drugs are inefficient and toxic. […] Oxidative metabolism involving the mitochondrial tricarboxylic acid cycle and oxidative phosphorylation are repressed in these parasites, and recent RNA interference (RNAi) experiments have shown that even partial depletion of certain individual glycolytic enzymes can lead to the death of cultured parasites. One such glycolytic enzyme, phosphofructokinase (PFK), catalyzes the formation of fructose-1,6-bisphosphate (F1,6BP) and ADP from fructose-6-phosphate (F6P) and ATP, and in many metabolic circumstances makes an important contribution to the control of flux through the glycolytic pathway. As a specific glycolytic target, PFK is particularly attractive as it catalyzes the first irreversible step in glycolysis, and structural and kinetic studies have shown very substantial and essential differences from corresponding host enzymes, allowing for the discovery of parasite-selective inhibitors. The goal of this screen is to find small-molecule inhibitors of T. brucei PFK using a biochemical assay that measures PFK activity as a function of ADP production. A luminescence-based assay for T. brucei PFK activity has been developed which uses luciferase to detect production of ADP. Traditional luciferase-based nucleotide detection reagents rely on ATP production as a direct substrate for the luciferase reaction; however, PFK catalyzes the transfer of a phosphate from ATP to F6P, resulting in the net depletion of ATP. To directly measure the ADP product of the PFK reaction, we used the ADP-Glo detection kit (Promega), which utilizes two separate reactions to 1) deplete all remaining uncatalyzed ATP and 2) convert all remaining ADP to ATP, which is then detected through a traditional luciferase-coupled reaction. Compounds were screened as a concentration-titration series that ranged from 57 uM to 0.7 nM.
NCGC Assay Protocol Summary: Substrate buffer was dispensed into white, solid 1536-well plates at 3uL/well in 0.1M triethanolamine (TEA) buffer, pH 8.0, containing final concentrations of 5 mM MgCl2, 0.01% Tween20, 0.5 mM fructose-6-phosphate (F6P) and 0.1mM ATP. Then, 23 nL of compounds or DMSO were delivered to each well using a pin tool. One uL T. brucei PFK (0.1M TEA, 0.01% Tween20, 0.1% bovine serum albumin (BSA) and 1.25nM PFK, final concentrations) was then dispensed, and plates were incubated at room temperature for 45 min. The luminescent detection reagent, ADP-Glo (Promega), was then added in two steps: the first reagent, ADP-Glo (which converts remaining uncatalyzed ATP), was added at 2.5uL/well and incubated for ten minutes at room temperature, and the second component, Kinase Detection reagent (which converts ADP to ATP as a substrate for luciferase-based luminescence), was added immediately after at 5uL/well, followed by one final ten minute room temperature incubation. The plates were measured on a ViewLux plate reader for luminescent signal using a clear filter with a one second exposure. The %Activity was determined from the corrected luminescence values. As no specific T. brucei PFK inhibitors have been identified in the literature, 1x (1.25nM) and 0x PFK enzyme controls (untreated) were included to normalize %Activity of identified inhibitors; 0x enzyme values corresponded to 100%Activity (full inhibition), while 1x PFK enzyme values were used to normalize 0%Activity (no inhibition). Concentration-response curves were fitted to the signals arising from the resulting luminescence. […]
Background: In qHTS, concentration-response curves come from the screen itself.
Take `CCCCc1ccc2nc(NC(=O)OC)[nH]c2c1`: the call was inactive.

For the molecule `Nc1ccn([C@@H]2O[C@H](CO)[C@@H](O)C2O)c(=O)n1` (stereo not given in full), the call was inactive.

Take `CCOC(=O)c1c(C)n(C)c2ccc(O)cc12`: the result was inactive.

As to `CCN(CCO)CCCC(C)Nc1ccnc2cc(Cl)ccc12` (stereo not given), the molecule was called inactive.

As to `COC(=O)[C@H](Cc1ccccc1)NC(=O)[C@@H](N)CC(=O)O` (H-Asp-Phe-OMe), the molecule was classed as inactive.

`Nc1cc(C(Cl)=C(Cl)Cl)c(S(N)(=O)=O)cc1S(N)(=O)=O`: the molecule was called inactive.

In the case of `Cc1nc(Nc2ncc(C(=O)Nc3c(C)cccc3Cl)s2)cc(N2CCN(CCO)CC2)n1`, the result was inactive.

As for `CC(C)c1ccc2oc3nc(N)c(C(=O)O)cc3c(=O)c2c1`, the molecule was called inactive.

Regarding `O=C(O)CCNC(=O)c1ccc(N=Nc2ccc(O)c(C(=O)O)c2)cc1`, the call was inactive.

Consider `CC(S)C(=O)NCC(=O)O` (stereo not given), for which the call was inactive.

As to `COc1cc2c(cc1OC)C1CC(=O)C(CC(C)C)CN1CC2` (stereo not given), the molecule was classed as inactive.

With `CC1(C)CCC(C)(C)c2cc(NC(=O)c3ccc(C(=O)O)cc3)ccc21`, the outcome was inactive.

Take `O=C(CS(=O)Cc1ccco1)NCC=CCOc1cc(CN2CCCCC2)ccn1` (stereo not given): the molecule was classed as inactive.

`O=C(NCCO[N+](=O)[O-])c1cccnc1`: the molecule was classed as inactive.

For `Cc1cc2c(s1)Nc1ccccc1N=C2N1CCN(C)CC1`, the result was inactive.

On to `CCCCN(CCCC)CCC(O)c1cc2c(Cl)cc(Cl)cc2c2cc(C(F)(F)F)ccc12` (stereo not given), for which the molecule was called inactive.

Regarding `Cc1cc(=O)oc2cc(O)ccc12`, the call was inactive.

In the case of `Cc1cc2cc3c(C)cc(=O)oc3c(C)c2o1`, the result was inactive.

Turning to `C=C(c1ccc(C(=O)O)cc1)c1cc2c(cc1C)C(C)(C)CCC2(C)C`, the molecule was called inactive.

As to `COc1cc(OC)c(C(=O)CCCN2CCCC2)c(OC)c1`, the molecule was classed as inactive.

Take `CS(=O)(=O)OCCCCOS(C)(=O)=O`: the result was inactive.

Take `CC1=C(C)C(=O)C(C(CCCCCC(=O)O)c2ccccc2)=C(C)C1=O` (stereo not given): the molecule was called inactive.

With `Nc1cccc2c1CN(C1CCC(=O)NC1=O)C2=O` (stereo not given), the outcome was inactive.

As for `Oc1ccc(OCc2ccccc2)cc1`, the call was inactive.

`CCN(CC)CCOc1ccc(Cc2ccccc2)cc1`: the result was inactive.

With `Cc1cc(C2CCCCC2)n(O)c(=O)c1`, the result was inactive.

For `O=c1oc2cc(O)ccc2s1`, the call was inactive.

For the molecule `C[Se]CCC(N)C(=O)O` (stereo not given), the result was inactive.

With `Cc1ccc(NC(=O)c2ccc(CN3CCN(C)CC3)cc2)cc1Nc1nccc(-c2cccnc2)n1`, the outcome was inactive.

For the molecule `N=C(N)c1ccc2cc(OC(=O)c3ccc(N=C(N)N)cc3)ccc2c1`, the molecule was classed as inactive.

In the case of `N=C(N=C(N)N)N1CCOCC1`, the call was inactive.

For `O=C(OC1C[C@H]2CC[C@@H](C1)[N+]21CCCC1)C(O)(c1ccccc1)c1ccccc1` (stereo not given in full), the molecule was called inactive.

On to `O=C1CCc2ccc(OCCCCN3CCN(c4cccc(Cl)c4Cl)CC3)cc2N1`, for which the call was inactive.

Consider `COC(=O)C1=C(C)NC(C)=C(C(=O)OCCCN2CCC(c3ccccc3)(c3ccccc3)CC2)C1c1cccc([N+](=O)[O-])c1` (stereo not given), for which the outcome was inactive.

In the case of `N[C@@H](Cc1cc(I)c(Oc2cc(I)c(O)c(I)c2)c(I)c1)C(=O)O`, the result was inactive.

As for `CC(C)(S)[C@@H](N)C(=O)O`, the result was inactive.

Turning to `COCCCOc1ccnc(CS(=O)c2nc3ccccc3[nH]2)c1C` (stereo not given), the call was inactive.

On to `C=CCc1cc(OC)c(O)c(C(=O)NCCO)c1`, for which the molecule was called inactive.

Turning to `COc1ccc2cc([C@H](C)C(=O)O)ccc2c1`, the molecule was called inactive.

`CN1CCC(=C2c3ccccc3CCc3sccc32)CC1`: the molecule was called inactive.

The record behind these values is PubChem BioAssay (NCATS).
